# aSyn 5UTR act: Activators working through SNCA 5'UTR binding (MLPCN) | alpha-synuclein 5'UTR reporter, activators screen | activity score, % (tested at 7.5 µM), hits read low | 300,000 tested, 7.1% active | AID 1814; in the data active = activity score below about -60%
# Numbers without * were called inactive. Not all results are given here.
SMILES,aSyn 5UTR act
Cc1ccc2nc(/C(C#N)=C/c3cn[nH]c3-c3ccc(F)cc3)[nH]c2c1,-175*
CC(/C=N/NC(=O)c1sc(N)nc1C)=C\c1ccccc1,-116*
O=C(/C=C/c1ccccc1)NC(=S)Nc1ccc(N2CCOCC2)cc1,-79*
O=C(Nc1ccc2c(c1)OCO2)c1cnc2n(c1=O)CCS2,-125*
COc1c(C(=O)Nc2nnc(C3CC3)s2)csc1Cl,-97*
N/C(=N\OC(=O)c1ccc2c(c1)OCO2)c1cccc(Br)c1,-146*
CC1CCc2c(sc(NC(=O)CSc3ncn[nH]3)c2C#N)C1 (stereo not drawn),91
CC(=O)Nc1ccc(/C=N/Nc2nc3ccccc3[nH]2)cc1,-101*
Cc1cc(C2=NNC(=Nc3ccccc3)SC2)c(C)n1C,-80*
Nc1n[nH]c(N)c1N=Nc1ccc(Cl)cc1Cl,-74*
O=C1CC(c2cc(-c3ccccc3)no2)C1,-99*
CN1CCN(C(=O)/C=C/c2ccc([N+](=O)[O-])o2)CC1,-83*
COc1ccccc1Oc1ccc(N/C=C/C(=O)c2ccco2)cc1,-199*
O=C(NCCc1ccc(F)cc1)Nc1ccccc1,-70*
c1ccc2c3c([nH]c2c1)-c1[nH]ncc1CC3,-117*
C=CCN(C(=O)C1CSC2(C)CCC(=O)N12)c1nc(-c2ccccc2)cs1 (stereo not drawn),-68*
c1ccc2c(c1)CC/C2=N/Nc1nc2ccccc2[nH]1,-174*
c1cn2cc(-c3ccc4c(c3)OCO4)nc2s1,-137*
c1ccc(NCc2nc(-c3ccccc3)no2)cc1,-133*
Cc1ccccc1-c1nnc(-c2ccc(Cl)cc2)o1,-234*
CCCn1c(CN2CCN(C(=O)OCC)CC2)nc2cc(NC(=O)C(C)C)ccc21,-70*
O=C(Nc1ccc2nc(-c3ccccc3)[nH]c2c1)c1cccs1,-103*
O=C(/C=C1\SC(=O)N(CC(=O)Nc2ccc(F)cc2)C1=O)Nc1ccc(Cl)cc1,-196*
C/C(=N/Nc1nc(-c2ccc(Cl)cc2)cs1)c1cccs1,-75*
Cc1cccc(-n2ncc3c(NCCCN4CCCC4=O)ncnc32)c1,-143*
SMILES,aSyn 5UTR act
Cc1no[n+]([O-])c1COc1ccccc1/C=N/n1nnnc1N,-99*
O=C(/C=C/c1ccco1)Nc1nc(-c2ccccc2)cs1,-250*
CC1(C)CC(=O)c2c(nc(SCC(=O)Nc3nsc(-c4ccccc4)n3)c(C#N)c2-c2ccccc2)C1,74
Cc1c(-c2nc(N)nc(Nc3ccc(F)cc3)n2)oc2ccccc12,-95*
CC(C)OC(=O)c1ccc(N2CCN(c3ccccc3F)CC2)nc1,-68*
CCC(=O)Nc1cccc(NC(=S)NC(=O)c2ccccc2Cl)c1,-82*
CN(c1cnn(-c2ccccc2)c(=O)c1Cl)n1cccc1,-83*
O=C(Nc1cc(Br)ccc1O)c1cc(-c2ccc3c(c2)OCO3)on1,-108*
COc1cc2c(cc1NC(=O)COC(=O)CNC(=O)c1ccccc1)oc1ccccc12,-94*
C=CCNc1oc(/C=C/c2ccccc2)nc1C#N,-152*
COc1ccc(N2C(=O)c3ccccc3NC2c2ccc(OC)c(COc3ccccn3)c2)cc1 (stereo not drawn),-77*
COc1ccccc1NC(=O)C(=O)N/N=C/c1ccc([N+](=O)[O-])s1,-138*
Cc1ccc(C(=O)NC2=NCCS2)cc1,-118*
O=C(N[C@@H](Cc1c[nH]c2ccccc12)C(=O)NC1CC1)c1ccccc1Cl,-160*
Cc1ccc(C(=O)N2CCN(c3ccc(NC(=S)NC(=O)c4cccs4)cc3)CC2)cc1,52
CS(=O)(=O)c1ccc2nc(NC(=O)c3ccccc3Cl)sc2c1,-109*
CCN(CC)C(=S)SSC(=S)N(CC)CC,97
O=C(c1cc2ccccn2n1)N1CCN(Cc2ccccc2)CC1,-113*
O=C1NC(=Nc2ccccc2)/C(=C/c2ccco2)S1,-65*
CCOC(=O)c1c(C)[nH]c(C(=O)Nc2ccc3c(c2)OCO3)c1C,-99*
Brc1ccc(N=NNc2ccccc2)cc1,-188*
OCc1cn(-c2ccccc2)nc1-c1ccc(Br)cc1,-117*
O=C(/C=C/c1ccccc1)C1=C(O)C(=O)N(CCO)C1c1ccccc1[N+](=O)[O-] (stereo not drawn),-62*
COc1ccccc1-c1nnc2sc(-c3ccc(N(C)C)cc3)nn12,99
Nc1ccccc1-c1nc2ccccc2[nH]1,-163*
SMILES,aSyn 5UTR act
CCc1cccc2c1NC(=O)C21N2CCCC2C(C(=O)c2ccc3ccccc3c2)C12C(=O)Nc1ccccc12 (stereo not drawn),-97*
CCc1ccc(OCC(=O)N2CCc3ccccc32)cc1,-190*
Cc1c(CC(=O)N[C@H](C(=O)O)C(C)C)c(=O)oc2cc3c(cc12)CCC(C)(C)O3,-110*
COc1cccc2cc(-c3nc(-c4cccs4)cs3)c(=O)oc12,-174*
CCCc1ccc2oc(C(=O)NCc3nnc(C)o3)c(C)c2c1,-128*
CCOC(=O)c1nn(-c2ccc3ccccc3c2)cc1O,-134*
CCOC(=O)c1cnn(-c2cc(Oc3ccccc3)ncn2)c1N,-101*
O=C(Nc1ccc(NC(=O)c2cccs2)cc1)c1ccccc1,-140*
O=C(O)c1ccc(-c2ccc(-c3ccccc3)cc2)s1,64
O=C(Nc1nnc(-c2ccc3c(c2)OCCO3)o1)C1CCCCC1,-88*
Cc1ccc(O)c(CNc2ccccn2)c1,-67*
S=C(N/N=C/c1ccc(Cl)c(Cl)c1)Nc1ccccc1Cl,-81*
N#Cc1ccccc1COc1ccc(/C=C/C(=O)O)cc1,71
